Assay results reported in PubChem BioAssay.
Calls of active or inactive are those of the source.

Legend:
Albumin (Bos taurus) = Albumin (Bos taurus) (UniProt P02769); assay: compounds binding labelled BSA control protein – biochemical, small-molecule microarray, Alexa647 label, 635/667 nm fluorescence, artefact control for SMM control protein annotation, profiling panel (AID 1118); details: BSA-A647 binding, fluorescence 635 nm, higher = more signal;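 also: score merges 667 nm emission intensity and signal-to-noise per printed compound spot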
[1] = probe aXIP binding to arrayed compounds – biochemical, NeuroSMM set, 635/667 nm fluorescence, primary screen (AID 1119); details: small-molecule microarray, higher = more signal, called active from +8 up or from −8 down;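 also: probe is the protein aXip251-270 applied at 1 µg/mL to compound-printed slides; binding of probe to printed compounds measured as 667 nm fluorescence plus signal to noise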
[2] = probe aNOTCH3 binding on compound microarray – biochemical, small-molecule microarray, 635/667 nm fluorescence, primary screen (AID 1120); details: higher = more signal;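 also: probe is a biotin-tagged antibody raised against NOTCH3 rather than NOTCH3 protein; score merges spot fluorescence near 667 nm with spot signal to noise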
[3] = probe aNOTCH2 binding on compound microarray – biochemical, small-molecule microarray, 635/667 nm fluorescence, primary screen (AID 1121); details: higher = more signal;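 also: score merges feature fluorescence read at 667 nm with its signal to noise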
[4] = target: Carbonic anhydrase 2 (Homo sapiens) (UniProt P00918); assay: compounds binding carbonic anhydrase 2 – biochemical, small-molecule microarray, Alexa647-labelled CAII, profiling panel (AID 1122); details: CAII-A647 binding fluorescence, higher = more signal
[5] = COS7 lysate on small-molecule microarray, probe aHis, 635 nm (AID 1123); details: COS7 cell lysate, fluorescence, higher = more signal;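 also: z-score combines 667nm fluorescence intensity with signal-to-noise per printed compound spot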
[6] = probe aLAP1 signal on lysate-treated microarray – cell lysate, small-molecule microarray, COS7 lysate, primary screen (AID 1124); details: probe aLAP1, fluorescence, higher = more signal;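 also: lysate comes from COS7 cells expressing LAP1 and is applied at 0.3 µg/mL; score merges spot fluorescence near 667 nm with signal-to-noise over triplicate slides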
Sam68 (KHDRBS1) = assay: compounds binding KHDRBS1 protein – biochemical, small-molecule microarray, 635 nm fluorescence, primary screen (AID 1125); details: higher = more signal;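 also: score merges 667 nm channel intensity with signal to noise over triplicate slides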
[7] = tested on: Chordin-like protein 2 (CHRDL2); assay: compounds binding chordin-like 2 – biochemical, small-molecule microarray, 635 nm fluorescence, primary screen (AID 1126); details: fluorescence 635 nm, higher = more signal;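 also: printed compound slides probed with Chrdl2 protein at 4 µg/mL for 1 h at 4 C; score merges 667 nm emission intensity with signal to noise over three replicate slides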
[8] = target: Concanavalin-A (Canavalia ensiformis) (UniProt P02866); assay: compounds binding concanavalin A lectin – biochemical, small-molecule microarray, Alexa647 label, 635 nm, artefact control for SMM control protein annotation, primary screen (AID 1127); details: ConA-A647 binding fluorescence, higher = more signal;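 also: z combines 667 nm emission intensity with signal-to-noise across three replicate slides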
[9] = compounds binding Alexa647 anti-His antibody – biochemical, small-molecule microarray, 635 nm fluorescence, artefact control for SMM control protein annotation, primary screen (AID 1128); details: higher = more signal;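 also: score merges feature fluorescence with signal-to-noise for each printed compound spot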
[10] = tested on: Human papillomavirus type 1a E7 protein (residues 1-88); assay: HPV1a E7 small-molecule binders, primary screen, biochemical, small-molecule microarray, residues 1-88, 635 nm (AID 1129); details: small-molecule microarray binding, fluorescence 635 nm; higher = more signal
[11] = target: Focal adhesion kinase 1 (Homo sapiens) (UniProt Q05397); assay: PTK2 protein binding on printed compound slides – biochemical, small-molecule microarray, 635/667 nm fluorescence, BSA, DTT, primary screen (AID 1130); details: 635 nm fluorescence, higher = more signal;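 also: composite of spot emission at 667 nm and signal to noise over triplicate slides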
[12] = tested on: Fibrinogen (Alexa647-labelled); assay: Alexa647-fibrinogen binding to printed small molecules – biochemical, small-molecule microarray, 635/667 nm fluorescence, artefact control for SMM control-protein annotation, profiling panel (AID 1131); details: fibrinogen-A647 binding fluorescence, higher = more signal;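 also: z-score merges 667 nm fluorescence with per-spot signal-to-noise over triplicate slides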
[13] = target: Follistatin (Homo sapiens) (UniProt P19883); assay: FST protein binding to printed compounds – biochemical, small-molecule microarray, 635/667 nm fluorescence, primary screen (AID 1132); details: 635 nm fluorescence, higher = more signal
[14] = target: Fibroblast growth factor 2 (Homo sapiens) (UniProt P09038); assay: basic fibroblast growth factor binding to printed compounds – biochemical, small-molecule microarray, 635/667 nm fluorescence, primary screen (AID 1133); details: FGF2, fluorescence 635/667, higher = more signal
[15] = JC-1 mitochondrial potential readout, lung cancer cells – cell-based, A549, JC-1 fluorescence, basal, 24 h, 100 nL, profiling panel (AID 1138); details: higher = more signal;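 also: A549 lung adenocarcinoma cells under basal conditions with no added stimulus; test concentration not given here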
Lefty1 = Lefty1 protein binding to printed compounds – biochemical, small-molecule microarray, 635/667 nm fluorescence, primary screen (AID 1139); details: fluorescence 635/667, higher = more signal
[16] = tested on: wheat germ agglutinin (Triticum aestivum), Alexa647-labelled; assay: Alexa647-WGA lectin binding to printed small molecules – biochemical, small-molecule microarray, 635/667 nm fluorescence, artefact control for SMM control-protein annotation, profiling panel (AID 1140); details: WGA-A647 binding, 635 nm fluorescence, higher = more signal;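 also: score merges 667 nm feature emission with signal to noise over triplicate slides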
[17] = target: Luciferin 4-monooxygenase (Photinus pyralis) (UniProt P08659); assay: inhibition of purified Photinus pyralis luciferase – biochemical, luminescence, purified enzyme, 2006 set, primary screen (AID 1141); details: purified firefly luciferase, SteadyGlo luminescence, 30 min; higher = more signal, called active from +8 up or from −8 down;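 also: cell-free assay with purified firefly luciferase at 100 ng per well in PBS; test concentration not given here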
Luciferin 4-monooxygenase (Photinus pyralis), sequence (P08659 whole entry, looked up): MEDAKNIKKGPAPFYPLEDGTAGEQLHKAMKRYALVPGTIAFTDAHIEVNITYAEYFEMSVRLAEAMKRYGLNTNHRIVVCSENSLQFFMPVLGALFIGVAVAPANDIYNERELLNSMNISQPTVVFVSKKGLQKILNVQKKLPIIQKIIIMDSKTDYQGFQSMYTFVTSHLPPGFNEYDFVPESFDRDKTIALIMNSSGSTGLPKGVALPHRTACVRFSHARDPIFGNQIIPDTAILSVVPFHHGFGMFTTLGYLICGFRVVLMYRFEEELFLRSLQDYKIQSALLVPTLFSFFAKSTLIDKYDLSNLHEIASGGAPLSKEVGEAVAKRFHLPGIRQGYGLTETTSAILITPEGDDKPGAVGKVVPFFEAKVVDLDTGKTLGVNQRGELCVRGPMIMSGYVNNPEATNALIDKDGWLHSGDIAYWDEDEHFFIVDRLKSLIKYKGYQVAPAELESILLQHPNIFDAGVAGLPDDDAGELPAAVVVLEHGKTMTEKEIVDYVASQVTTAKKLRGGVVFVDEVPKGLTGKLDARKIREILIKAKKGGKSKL

Focal adhesion kinase 1 (Homo sapiens), sequence (Q05397 whole entry, looked up): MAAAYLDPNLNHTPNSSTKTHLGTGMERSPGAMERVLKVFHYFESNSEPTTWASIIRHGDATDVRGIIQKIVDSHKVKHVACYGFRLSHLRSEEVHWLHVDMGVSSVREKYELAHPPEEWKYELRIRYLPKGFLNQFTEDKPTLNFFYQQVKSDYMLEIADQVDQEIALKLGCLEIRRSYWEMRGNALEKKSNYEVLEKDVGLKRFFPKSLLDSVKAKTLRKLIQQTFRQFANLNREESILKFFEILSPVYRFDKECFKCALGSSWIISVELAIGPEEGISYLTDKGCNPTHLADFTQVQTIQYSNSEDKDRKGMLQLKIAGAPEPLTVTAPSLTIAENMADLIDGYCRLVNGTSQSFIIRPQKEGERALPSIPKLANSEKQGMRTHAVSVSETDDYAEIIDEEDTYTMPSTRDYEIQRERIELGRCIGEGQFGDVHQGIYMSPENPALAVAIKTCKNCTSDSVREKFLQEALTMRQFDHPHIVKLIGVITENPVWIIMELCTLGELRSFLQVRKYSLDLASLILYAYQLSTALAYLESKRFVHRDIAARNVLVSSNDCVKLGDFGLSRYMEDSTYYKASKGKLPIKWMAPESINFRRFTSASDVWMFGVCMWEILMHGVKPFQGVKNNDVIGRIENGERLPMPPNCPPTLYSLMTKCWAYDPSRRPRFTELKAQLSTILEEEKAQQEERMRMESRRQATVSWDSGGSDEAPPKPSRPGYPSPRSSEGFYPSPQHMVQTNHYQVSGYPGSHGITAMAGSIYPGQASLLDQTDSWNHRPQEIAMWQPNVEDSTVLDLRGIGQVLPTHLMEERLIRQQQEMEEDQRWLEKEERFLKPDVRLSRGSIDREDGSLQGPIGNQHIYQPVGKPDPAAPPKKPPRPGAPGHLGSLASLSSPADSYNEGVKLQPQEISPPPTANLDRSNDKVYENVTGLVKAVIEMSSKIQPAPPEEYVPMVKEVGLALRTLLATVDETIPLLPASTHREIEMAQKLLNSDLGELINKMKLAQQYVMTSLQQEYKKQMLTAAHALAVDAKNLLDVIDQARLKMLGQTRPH
Concanavalin-A (Canavalia ensiformis), sequence (P02866 whole entry, looked up): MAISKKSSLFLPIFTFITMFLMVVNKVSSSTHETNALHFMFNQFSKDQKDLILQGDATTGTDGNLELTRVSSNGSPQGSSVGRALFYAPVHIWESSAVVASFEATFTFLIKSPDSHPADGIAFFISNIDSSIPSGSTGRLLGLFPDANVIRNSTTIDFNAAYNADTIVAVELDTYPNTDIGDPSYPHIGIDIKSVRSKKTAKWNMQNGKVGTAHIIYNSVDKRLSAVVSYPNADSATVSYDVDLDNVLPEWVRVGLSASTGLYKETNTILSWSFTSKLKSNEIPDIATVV
Follistatin (Homo sapiens), sequence (P19883 whole entry, looked up): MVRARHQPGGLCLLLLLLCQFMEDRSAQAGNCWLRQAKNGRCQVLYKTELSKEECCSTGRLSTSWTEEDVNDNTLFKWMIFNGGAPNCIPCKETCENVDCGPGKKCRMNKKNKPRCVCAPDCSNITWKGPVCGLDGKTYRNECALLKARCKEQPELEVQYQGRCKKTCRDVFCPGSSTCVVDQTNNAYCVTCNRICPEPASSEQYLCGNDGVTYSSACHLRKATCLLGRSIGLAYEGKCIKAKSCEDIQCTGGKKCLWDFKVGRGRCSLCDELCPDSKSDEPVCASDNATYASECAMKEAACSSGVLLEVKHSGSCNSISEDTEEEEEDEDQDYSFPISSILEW
Fibroblast growth factor 2 (Homo sapiens), sequence (P09038 whole entry, looked up): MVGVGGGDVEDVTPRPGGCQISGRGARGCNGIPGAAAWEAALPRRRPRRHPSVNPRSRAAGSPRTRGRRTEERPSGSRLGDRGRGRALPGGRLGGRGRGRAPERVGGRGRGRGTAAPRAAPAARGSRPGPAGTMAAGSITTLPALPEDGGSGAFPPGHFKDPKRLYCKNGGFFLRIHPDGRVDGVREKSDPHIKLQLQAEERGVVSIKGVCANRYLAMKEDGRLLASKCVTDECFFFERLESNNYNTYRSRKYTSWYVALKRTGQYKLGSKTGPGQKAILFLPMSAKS
Albumin (Bos taurus), sequence (P02769 whole entry, looked up): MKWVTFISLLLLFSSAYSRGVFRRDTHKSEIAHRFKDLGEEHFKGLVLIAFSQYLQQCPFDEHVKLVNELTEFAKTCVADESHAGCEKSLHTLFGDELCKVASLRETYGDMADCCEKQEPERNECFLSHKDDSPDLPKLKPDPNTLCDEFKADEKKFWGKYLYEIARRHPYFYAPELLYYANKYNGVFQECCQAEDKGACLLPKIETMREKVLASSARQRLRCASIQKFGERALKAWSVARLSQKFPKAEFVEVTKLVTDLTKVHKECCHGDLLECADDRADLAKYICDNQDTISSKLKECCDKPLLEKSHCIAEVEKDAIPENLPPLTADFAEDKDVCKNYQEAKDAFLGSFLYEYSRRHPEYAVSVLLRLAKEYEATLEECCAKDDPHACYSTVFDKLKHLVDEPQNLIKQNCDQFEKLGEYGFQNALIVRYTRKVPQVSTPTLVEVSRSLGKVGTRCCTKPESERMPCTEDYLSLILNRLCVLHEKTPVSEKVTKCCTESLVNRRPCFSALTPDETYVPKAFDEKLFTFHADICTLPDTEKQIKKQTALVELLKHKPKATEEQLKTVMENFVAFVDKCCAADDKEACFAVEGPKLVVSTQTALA

| SMILES | composite z-score (Albumin (Bos taurus)) | composite Z-score [1] | composite z-score [2] | composite z-score [3] | composite z-score [4] | composite z-score [5] | composite z-score [6] | composite z-score (Sam68 (KHDRBS1)) | composite z-score [7] | composite z-score [8] | composite z-score [9] | composite z-score [10] | composite z-score [11] | composite z-score [12] | composite z-score [13] | composite z-score [14] | z-score [15] | composite z-score (Lefty1) | composite z-score [16] | z-score [17] |
| --- | --- | --- | --- | --- | --- | --- | --- | --- | --- | --- | --- | --- | --- | --- | --- | --- | --- | --- | --- | --- |
| CC(C)=CCCC(C)=CCON=C1C[C@@H](O)[C@@H](O)[C@@H]2[C@@H]3C(=O)N(c4cccc(Oc5ccccc5)c4)C(=O)[C@@H]3CC[C@@H]12 | 0.633 | -0.174 (inactive) | -0.0026 | -0.0686 | 0.112 | 0.956 | -0.0676 | 0.877 | 0.418 | 0.0876 | 0.0079 | 0.929 | 1.58 | 0.589 | 0.612 | 0.207 | -0.82 | 0.514 | 0.0969 | 0.775 (inactive) |
| CO[C@H]1COC(=O)CC=C[C@@H](C)[C@H](OC)COC(=O)[C@@H]2CCCN2C(=O)CC=C[C@@H]1C | -0.871 | 0.668 (inactive) | -0.0077 | -0.107 | -0.377 | -0.339 | -0.322 | 0.672 | 1.32 | -0.222 | 0.118 | -0.834 | -0.145 | -1.02 | 1.39 | 1.01 | 0.0624 | 1.57 | -0.483 | -0.813 (inactive) |
| COC(=O)CC=C[C@@H](C)[C@H](OCc1cccc(-c2ccccc2)c1)C1CCCCC1 | 0.0024 | 0.369 (inactive) | -0.195 | -0.109 | 0.942 | -0.159 | 0.0206 | -0.679 | 1.23 | 0.923 | -0.791 | -0.46 | -0.0125 | -0.14 | 0.768 | -0.226 | 0.237 | 0.0133 | 0.534 | -0.0245 (inactive) |
| O=C1[C@H]2[C@H]3[C@H](O)[C@H](O)CC(=NOCc4ccccc4)[C@H]3CC[C@H]2C(=O)N1Cc1ccc2c(c1)OCO2 | 0.116 | -0.192 (inactive) | 0.0116 | -0.146 | -0.0448 | 1.1 | 0.148 | -0.18 | 0.408 | -0.261 | -0.169 | 0.186 | -0.175 | 0.632 | 0.214 | 0.533 | -0.626 | 0.397 | 0.492 | 1.23 (inactive) |
| CC(C)=CCCC(C)=CCON=C1C[C@@H](O)[C@@H](O)[C@@H]2[C@@H]3C(=O)N(Cc4ccccc4)C(=O)[C@@H]3CC[C@@H]12 | 0.772 | -0.349 (inactive) | -0.0395 | -0.193 | -0.148 | 0.043 | -0.0612 | 0.571 | 1.4 | 0.304 | 0.546 | -0.369 | -0.0506 | -0.266 | 1.07 | 1.44 | 0.071 | 0.894 | -0.0507 | 1.19 (inactive) |
| O=C(NN=C1C[C@@H](O)[C@@H](O)[C@@H]2[C@@H]3C(=O)N(C4CCCCC4)C(=O)[C@@H]3CC[C@@H]12)OCc1ccccc1 | 0.566 | -0.243 (inactive) | -0.0873 | -0.258 | -0.129 | -0.107 | 1.74 | -0.881 | 0.425 | 0.457 | 0.0161 | 0.139 | 0.0639 | 0.294 | 0.0434 | 0.243 | 0.163 | -0.0104 | -0.132 | -0.427 (inactive) |
| CCOC(=O)[C@H](Cc1ccccc1)NC(=O)CCC1CC(OC(=O)NCCc2ccc(F)cc2)CC2(CCCC(COC(=O)NCCCN3CCCC3=O)O2)O1 (stereo not given in full) | 0.468 | 0.0773 (inactive) | 0.0479 | -0.078 | 0.0851 | 0.776 | 0.129 | 1.29 | 0.294 | 1.1 | 0.688 | 0.902 | 0.494 | 0.552 | 0.578 | 0.37 | 0.837 | 0.461 | 0.374 | -0.241 (inactive) |
| CCOC(=O)[C@H](CC(C)C)NC(=O)CCC1CC(OC(=O)NCc2ccc3c(c2)OCO3)CC2(CCCC(COC(=O)NCC(c3ccccc3)c3ccccc3)O2)O1 (stereo not given in full) | 0.23 | 0.142 (inactive) | 0.0876 | -0.147 | 0.538 | 0.674 | -0.144 | 0.714 | 0.0432 | 1.09 | 0.423 | 0.572 | -0.2 | 0.683 | 0.669 | 0.191 | -0.025 | 1.32 | 0.61 | 0.864 (inactive) |
| CCC1=NOC(CCC2CC(OC(=O)NCc3cccc4c3OCO4)CC3(CCCC(COC(=O)NCCc4ccccc4OC)O3)O2)C1 (stereo not given) | 0.946 | 0.632 (inactive) | 0.134 | -0.122 | 0.45 | 1.24 | 0.19 | 1.31 | -0.14 | 0.722 | 0.0887 | 1.19 | 0.494 | 0.155 | 0.505 | 0.297 | 1.41 | -0.0134 | 0.703 | 0.412 (inactive) |
